# In paper PMC8384837, “Expanding the binding specificity for RNA recognition by a PUF domain”:
# Positions count from the first letter of the chain named.
# What was measured:
# Test in all cases: yeast three-hybrid, YBZ-1, SC-Leu-His + 0.5 mM 3-AT, 4 days
# Settings in all cases: tags: N-Gal4 AD-HA kept; label: inside an RPR1-promoter hybrid RNA with tandem MS2 sites; ssRNA
# PUM1 PUF domain R6-TWS = target: T1, PUM1 PUF domain R6-TWS (Homo sapiens, UniProt Q14671 828-1176, N1043T;Y1044W;Q1047S)
# T1 sequence: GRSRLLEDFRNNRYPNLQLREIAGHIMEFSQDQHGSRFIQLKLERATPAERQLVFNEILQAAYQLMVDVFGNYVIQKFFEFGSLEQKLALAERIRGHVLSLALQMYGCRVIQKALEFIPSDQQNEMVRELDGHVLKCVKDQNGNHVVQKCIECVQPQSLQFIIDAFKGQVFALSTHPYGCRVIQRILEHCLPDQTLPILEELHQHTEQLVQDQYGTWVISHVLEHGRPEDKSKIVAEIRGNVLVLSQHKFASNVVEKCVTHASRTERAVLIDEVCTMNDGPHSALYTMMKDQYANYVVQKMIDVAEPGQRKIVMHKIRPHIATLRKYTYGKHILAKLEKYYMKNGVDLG
# Outline: (§1)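 Repeat regions from input (SC-Leu) and selection (SC-Leu-His + 0.5 mM 3-AT) plates were PCR-amplified and Illumina-sequenced after four days of growth. The cells were strain YBZ-1 with a LexA–MS2 coat fusion and a HIS3 reporter, co-expressing Pumilio-1 PUF domain libraries and matching RNA elements from a centromeric plasmid. The interaction score is the log change in variant frequency from input to selection, taken in log2 with a pseudocount of 1 for absent variants.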
# PUM1 PUF domain R5-GQA = PUM1 PUF domain R5-GQA (Homo sapiens, UniProt Q14671 828-1176, C1007G;R1008Q;Q1011A)
# Outline: as §1
# PUM1 PUF domain R5-TND = PUM1 PUF domain R5-TND (Homo sapiens, UniProt Q14671 828-1176, C1007T;R1008N;Q1011D)
# Outline: as §1
# PUM1 PUF domain R5-AQR = PUM1 PUF domain R5-AQR (Homo sapiens, UniProt Q14671 828-1176, C1007A;R1008Q;Q1011R)
# Outline: as §1
# PUM1 PUF domain R5-PHD = PUM1 PUF domain R5-PHD (Homo sapiens, UniProt Q14671 828-1176, C1007P;R1008H;Q1011D)
# Outline: as §1
# PUM1 PUF domain R5-SMS = PUM1 PUF domain R5-SMS (Homo sapiens, UniProt Q14671 828-1176, C1007S;R1008M;Q1011S)
# Outline: as §1
# PUM1 PUF domain R4-QGA = PUM1 PUF domain R4-QGA (Homo sapiens, UniProt Q14671 828-1176, N971Q;H972G;Q975A)
# Outline: as §1
# PUM1 PUF domain R1-RKQ = PUM1 PUF domain R1-RKQ (Homo sapiens, UniProt Q14671 828-1176, S863R;R864K)
# Outline: as §1
# PUM1 PUF domain R8-RRA = PUM1 PUF domain R8-RRA (Homo sapiens, UniProt Q14671 828-1176, N1122R;Y1123R;Q1126A)
# Outline: as §1
# PUM1 PUF domain R5-KQR = PUM1 PUF domain R5-KQR (Homo sapiens, UniProt Q14671 828-1176, C1007K;R1008Q;Q1011R)
# Outline: as §1
# PUM1 PUF domain R6-RPG = target: T2, PUM1 PUF domain R6-RPG (Homo sapiens, UniProt Q14671 828-1176, N1043R;Y1044P;Q1047G)
# T2 sequence: T1 sequence with T216R, W217P, S220G
# Outline: as §1
# PUM1 PUF domain R8-RHV = PUM1 PUF domain R8-RHV (Homo sapiens, UniProt Q14671 828-1176, N1122R;Y1123H;Q1126V)
# Outline: as §1
# PUM1 PUF domain R7-QNR = PUM1 PUF domain R7-QNR (Homo sapiens, UniProt Q14671 828-1176, S1079Q;E1083R)
# Outline: as §1
# PUM1 PUF domain R7-RVR = PUM1 PUF domain R7-RVR (Homo sapiens, UniProt Q14671 828-1176, S1079R;N1080V;E1083R)
# Outline: as §1
# PUM1 PUF domain R7-QPK = PUM1 PUF domain R7-QPK (Homo sapiens, UniProt Q14671 828-1176, S1079Q;N1080P;E1083K)
# Outline: as §1
# PUM1 PUF domain R5-HAD = PUM1 PUF domain R5-HAD (Homo sapiens, UniProt Q14671 828-1176, C1007H;R1008A;Q1011D)
# Outline: as §1
# PUM1 PUF domain R3-MCG = PUM1 PUF domain R3-MCG (Homo sapiens, UniProt Q14671 828-1176, C935M;R936C;Q939G)
# Outline: as §1
# PUM1 PUF domain R8-RYK = PUM1 PUF domain R8-RYK (Homo sapiens, UniProt Q14671 828-1176, N1122R;Q1126K)
# Outline: as §1
# PUM1 PUF domain R8-FYH = PUM1 PUF domain R8-FYH (Homo sapiens, UniProt Q14671 828-1176, N1122F;Q1126H)
# Outline: as §1
# PUM1 PUF domain R7-ASR = PUM1 PUF domain R7-ASR (Homo sapiens, UniProt Q14671 828-1176, S1079A;N1080S;E1083R)
# Outline: as §1
sequence,measurement,setting,value
GGCUAGAACUAGUGGAUCCCCCGGCGCCCGGCGGCUCGAGCCCGGGUAAGUGAAAAUAGUCUGCAUGCCGCCGGGCGCCAUGCCUGCAGGUCGACUCUAGAAAACAUG,binding signal,PUM1 PUF domain R6-TWS,5.32 log2 enrichment (interaction score)
GGCUAGAACUAGUGGAUCCCCCGGCGCCCGGCGGCUCGAGCCCGGGUAAGUGUUAAUAGUCUGCAUGCCGCCGGGCGCCAUGCCUGCAGGUCGACUCUAGAAAACAUG,binding signal,PUM1 PUF domain R5-GQA,2.64 log2 enrichment (interaction score)
same,binding signal,PUM1 PUF domain R5-TND,2.81 log2 enrichment (interaction score)
same,binding signal,PUM1 PUF domain R5-AQR,3.22 log2 enrichment (interaction score)
same,binding signal,PUM1 PUF domain R5-PHD,3.76 log2 enrichment (interaction score)
same,binding signal,PUM1 PUF domain R5-SMS,0.83 log2 enrichment (interaction score)
GGCUAGAACUAGUGGAUCCCCCGGCGCCCGGCGGCUCGAGCCCGGGUAAGUGUAUAUAGUCUGCAUGCCGCCGGGCGCCAUGCCUGCAGGUCGACUCUAGAAAACAUG,binding signal,PUM1 PUF domain R4-QGA,2.73 log2 enrichment (interaction score)
GGCUAGAACUAGUGGAUCCCCCGGCGCCCGGCGGCUCGAGCCCGGGUAAGUGUACAUAGUCUGCAUGCCGCCGGGCGCCAUGCCUGCAGGUCGACUCUAGAAAACAUG,binding signal,PUM1 PUF domain R4-QGA,2.09 log2 enrichment (interaction score)
GGCUAGAACUAGUGGAUCCCCCGGCGCCCGGCGGCUCGAGCCCGGGUAAGUGUAAAUGGUCUGCAUGCCGCCGGGCGCCAUGCCUGCAGGUCGACUCUAGAAAACAUG,binding signal,PUM1 PUF domain R1-RKQ,2.35 log2 enrichment (interaction score)
GGCUAGAACUAGUGGAUCCCCCGGCGCCCGGCGGCUCGAGCCCGGGUAAGUGUGAAUAGUCUGCAUGCCGCCGGGCGCCAUGCCUGCAGGUCGACUCUAGAAAACAUG,binding signal,PUM1 PUF domain R5-SMS,2.69 log2 enrichment (interaction score)
GGCUAGAACUAGUGGAUCCCCCGGCGCCCGGCGGCUCGAGCCCGGGUAAGUGUAAAUAGUCUGCAUGCCGCCGGGCGCCAUGCCUGCAGGUCGACUCUAGAAAACAUG,binding signal,PUM1 PUF domain R6-TWS,2.56 log2 enrichment (interaction score)
same,binding signal,PUM1 PUF domain R8-RRA,1.42 log2 enrichment (interaction score)
same,binding signal,PUM1 PUF domain R5-KQR,0.64 log2 enrichment (interaction score)
same,binding signal,PUM1 PUF domain R6-RPG,3.6 log2 enrichment (interaction score)
same,binding signal,PUM1 PUF domain R8-RHV,3.99 log2 enrichment (interaction score)
GGCUAGAACUAGUGGAUCCCCCGGCGCCCGGCGGCUCGAGCCCGGGUAAGUCUAAAUAGUCUGCAUGCCGCCGGGCGCCAUGCCUGCAGGUCGACUCUAGAAAACAUG,binding signal,PUM1 PUF domain R7-QNR,3.58 log2 enrichment (interaction score)
same,binding signal,PUM1 PUF domain R7-RVR,0.98 log2 enrichment (interaction score)
same,binding signal,PUM1 PUF domain R7-QPK,4.87 log2 enrichment (interaction score)
GGCUAGAACUAGUGGAUCCCCCGGCGCCCGGCGGCUCGAGCCCGGGUAAGUGUCAAUAGUCUGCAUGCCGCCGGGCGCCAUGCCUGCAGGUCGACUCUAGAAAACAUG,binding signal,PUM1 PUF domain R5-AQR,5.35 log2 enrichment (interaction score)
same,binding signal,PUM1 PUF domain R5-KQR,2.87 log2 enrichment (interaction score)
same,binding signal,PUM1 PUF domain R5-HAD,6.65 log2 enrichment (interaction score)
GGCUAGAACUAGUGGAUCCCCCGGCGCCCGGCGGCUCGAGCCCGGGUAAGUGUAAGUAGUCUGCAUGCCGCCGGGCGCCAUGCCUGCAGGUCGACUCUAGAAAACAUG,binding signal,PUM1 PUF domain R3-MCG,2.55 log2 enrichment (interaction score)
GGCUAGAACUAGUGGAUCCCCCGGCGCCCGGCGGCUCGAGCCCGGGUAAGCGUAAAUAGUCUGCAUGCCGCCGGGCGCCAUGCCUGCAGGUCGACUCUAGAAAACAUG,binding signal,PUM1 PUF domain R8-RYK,7.26 log2 enrichment (interaction score)
same,binding signal,PUM1 PUF domain R8-RRA,3.15 log2 enrichment (interaction score)
same,binding signal,PUM1 PUF domain R8-FYH,2.85 log2 enrichment (interaction score)
same,binding signal,PUM1 PUF domain R8-RHV,5.23 log2 enrichment (interaction score)
GGCUAGAACUAGUGGAUCCCCCGGCGCCCGGCGGCUCGAGCCCGGGUAAGUUUAAAUAGUCUGCAUGCCGCCGGGCGCCAUGCCUGCAGGUCGACUCUAGAAAACAUG,binding signal,PUM1 PUF domain R7-RVR,4.32 log2 enrichment (interaction score)
same,binding signal,PUM1 PUF domain R7-ASR,2.25 log2 enrichment (interaction score)
